The campaign covered roughly 5,500 compounds. About 2,000 (36%) were called active. Roughly 18% stayed inconclusive and do not appear here. Rule as the data show it: active = normalized growth mostly below about 0.91 (no sharp cut-off); inconclusive = no clear call, values can overlap the other calls; inactive = mostly above about 0.92. This is one part of the list.
Test: chemical genetic growth profiling, strain panel (AID 1159580);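 also: tested at 20 µM; growth read once vehicle control cultures reached saturation at 30 °C; 1 = growth at the plate median or of vehicle wells; lower values mean less growth of the strain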
Settings: growth OD

Measured: normalized growth

Cn1cnc([N+](=O)[O-])c1Sc1ncnc2nc[nH]c12
inactive: S. cerevisiae deletion strains, locus YKL009W, strain mrt4, stronger effect = lower value 0.983 | S. cerevisiae deletion strains, locus YKL068W, stronger effect = lower value 0.997 | S. cerevisiae deletion strains, locus YKL085W, strain MDH1 (second series), stronger effect = lower value 1 | S. cerevisiae deletion strains, locus YKL085W, strain MDH1, stronger effect = lower value 1 | S. cerevisiae deletion strains, locus YKL160W, strain elf1, stronger effect = lower value 1.04 | S. cerevisiae deletion strains, locus YKL190W, strain CNB1, stronger effect = lower value 1.01 | S. cerevisiae deletion strains, locus YKR001C, strain vps1, stronger effect = lower value 0.988 | S. cerevisiae deletion strains, locus YKR026C, strain gcn3, stronger effect = lower value 1.01 | S. cerevisiae deletion strains, locus YKR091W, strain srl3, stronger effect = lower value 1.01 | S. cerevisiae deletion strains, locus YLL001W, strain dnm1, stronger effect = lower value 1.02 | S. cerevisiae deletion strains, locus YLL026W, stronger effect = lower value 1.03 | S. cerevisiae deletion strains, locus YLL041C, strain sdh2, stronger effect = lower value 1.02 | S. cerevisiae deletion strains, locus YLR027C, strain aat2, stronger effect = lower value 1.02 | S. cerevisiae deletion strains, locus YLR039C, strain RIC1, stronger effect = lower value 1.09 | S. cerevisiae deletion strains, locus YLR058C, strain SHM2, stronger effect = lower value 1.01 | S. cerevisiae deletion strains, locus YLR102C, strain apc9, stronger effect = lower value 0.993 | S. cerevisiae deletion strains, locus YLR113W, strain HOG1, stronger effect = lower value 1.03 | S. cerevisiae deletion strains, locus YLR221C, strain rsa3, stronger effect = lower value 1.01 | S. cerevisiae deletion strains, locus YLR258W, strain gsy2, stronger effect = lower value 1.02 | S. cerevisiae deletion strains, locus YLR262C, strain YPT6 (second series), stronger effect = lower value 0.996 | S. cerevisiae deletion strains, locus YLR262C, strain YPT6, stronger effect = lower value 1.1 | S. cerevisiae deletion strains, locus YLR268W, strain sec22, stronger effect = lower value 0.981 | S. cerevisiae deletion strains, locus YLR320W, strain mms22, stronger effect = lower value 1.01 | S. cerevisiae deletion strains, locus YLR330W, strain CHS5, stronger effect = lower value 1.01 | S. cerevisiae deletion strains, locus YLR342W, strain FKS1 (second series), stronger effect = lower value 1.01 | S. cerevisiae deletion strains, locus YLR342W, strain FKS1, stronger effect = lower value 1.02 | S. cerevisiae deletion strains, locus YLR357W, strain rsc2, stronger effect = lower value 1 | S. cerevisiae deletion strains, locus YLR370C, strain arc18, stronger effect = lower value 1.03 | S. cerevisiae deletion strains, locus YLR371W, strain rom2, stronger effect = lower value 0.984 | S. cerevisiae deletion strains, locus YLR384C, strain iki3, stronger effect = lower value 1.03 | S. cerevisiae deletion strains, locus YLR418C, strain cdc73, stronger effect = lower value 1 | S. cerevisiae deletion strains, locus YML016C, strain PPZ1, stronger effect = lower value 1.02 | S. cerevisiae deletion strains, locus YML032C, strain rad52, stronger effect = lower value 0.989 | S. cerevisiae deletion strains, locus YML120C, strain ndi1, stronger effect = lower value 0.999 | S. cerevisiae deletion strains, locus YML124C, strain tub3, stronger effect = lower value 0.994 | S. cerevisiae deletion strains, locus YMR058W, strain fet3, stronger effect = lower value 1.01 | S. cerevisiae deletion strains, locus YMR078C, strain ctf18, stronger effect = lower value 0.985 | S. cerevisiae deletion strains, locus YMR125W, strain sto1, stronger effect = lower value 1.01 | S. cerevisiae deletion strains, locus YMR129W, stronger effect = lower value 1.01 | S. cerevisiae deletion strains, locus YMR205C, strain PFK2, stronger effect = lower value 1.02 | S. cerevisiae deletion strains, locus YMR223W, strain ubp8, stronger effect = lower value 0.994 | S. cerevisiae deletion strains, locus YMR231W, strain pep5, stronger effect = lower value 1.02 | S. cerevisiae deletion strains, locus YMR263W, strain SAP30, stronger effect = lower value 0.999 | S. cerevisiae deletion strains, locus YMR307W, strain GAS1, stronger effect = lower value 1.11 | S. cerevisiae deletion strains, locus YNL067W, strain RPL9B, stronger effect = lower value 0.99 | S. cerevisiae deletion strains, locus YNL071W, strain lat1, stronger effect = lower value 1.03 | S. cerevisiae deletion strains, locus YNL153C, strain GIM3, stronger effect = lower value 0.995 | S. cerevisiae deletion strains, locus YNL175C, strain NOP13, stronger effect = lower value 1.01 | S. cerevisiae deletion strains, locus YNL183C, strain NPR1, stronger effect = lower value 1 | S. cerevisiae deletion strains, locus YNL197C, strain WHI3, stronger effect = lower value 1 | S. cerevisiae deletion strains, locus YNL209W, strain ssb2, stronger effect = lower value 1.04 | S. cerevisiae deletion strains, locus YNL224C, strain SQS1, stronger effect = lower value 0.966 | S. cerevisiae deletion strains, locus YNL233W, strain BNI4, stronger effect = lower value 1 | S. cerevisiae deletion strains, locus YNL248C, strain rpa49, stronger effect = lower value 1.06 | S. cerevisiae deletion strains, locus YNL250W, strain rad50, stronger effect = lower value 0.99 | S. cerevisiae deletion strains, locus YNL271C, strain bni1, stronger effect = lower value 0.993 | S. cerevisiae deletion strains, locus YNL298W, strain CLA4, stronger effect = lower value 0.995 | S. cerevisiae deletion strains, locus YNL307C, strain MCK1, stronger effect = lower value 0.981 | S. cerevisiae deletion strains, locus YNL322C, strain KRE1 (second series), stronger effect = lower value 1.02 | S. cerevisiae deletion strains, locus YNL322C, strain KRE1, stronger effect = lower value 1.01 | S. cerevisiae deletion strains, locus YNR049C, strain mso1, stronger effect = lower value 1.01 | S. cerevisiae deletion strains, locus YNR052C, strain pop2, stronger effect = lower value 0.99 | S. cerevisiae deletion strains, locus YOL006C, strain TOP1, stronger effect = lower value 1 | S. cerevisiae deletion strains, locus YOL012C, strain htz1 1.34 | S. cerevisiae deletion strains, locus YOL147C, strain pex11, stronger effect = lower value 0.988 | S. cerevisiae deletion strains, locus YOR001W, strain rrp6, stronger effect = lower value 1.01 | S. cerevisiae deletion strains, locus YOR061W, strain CKA2, stronger effect = lower value 1.02 | S. cerevisiae deletion strains, locus YOR069W, strain VPS5, stronger effect = lower value 1.01 | S. cerevisiae deletion strains, locus YOR070C, strain gyp1, stronger effect = lower value 1.03 | S. cerevisiae deletion strains, locus YOR080W, strain dia2, stronger effect = lower value 1.02 | S. cerevisiae deletion strains, locus YOR083W, strain WHI5 (second series), stronger effect = lower value 1.02 | S. cerevisiae deletion strains, locus YOR083W, strain WHI5, stronger effect = lower value 0.98 | S. cerevisiae deletion strains, locus YOR106W, strain vam3, stronger effect = lower value 1.04 | S. cerevisiae deletion strains, locus YOR136W, strain idh2, stronger effect = lower value 0.979 | S. cerevisiae deletion strains, locus YOR144C, strain elg1, stronger effect = lower value 0.987 | S. cerevisiae deletion strains, locus YOR184W, strain ser1, stronger effect = lower value 0.981 | S. cerevisiae deletion strains, locus YOR231W, strain MKK1, stronger effect = lower value 1.06 | S. cerevisiae deletion strains, locus YOR265W, strain rbl2, stronger effect = lower value 1.02 | S. cerevisiae deletion strains, locus YOR270C, strain vph1, stronger effect = lower value 1.05 | S. cerevisiae deletion strains, locus YOR290C, strain snf2, stronger effect = lower value 1.04 | S. cerevisiae deletion strains, locus YOR316C, strain cot1, stronger effect = lower value 0.996 | S. cerevisiae deletion strains, locus YPL051W, strain arl3, stronger effect = lower value 1.04 | S. cerevisiae deletion strains, locus YPL078C, strain atp4, stronger effect = lower value 1.03 | S. cerevisiae deletion strains, locus YPL106C, strain sse1, stronger effect = lower value 1.03 | S. cerevisiae deletion strains, locus YPL240C, strain hsp82, stronger effect = lower value 1.05 | S. cerevisiae deletion strains, locus YPL241C, strain CIN2, stronger effect = lower value 1 | S. cerevisiae deletion strains, locus YPL256C, strain CLN2, stronger effect = lower value 1.05 | S. cerevisiae deletion strains, locus YPR119W, strain clb2, stronger effect = lower value 0.991 | S. cerevisiae deletion strains, locus YPR141C, strain kar3, stronger effect = lower value 0.99 | S. cerevisiae deletion strains, locus YPR163C, strain tif3, stronger effect = lower value 0.981 | S. cerevisiae deletion strains, locus YPR167C, strain met16, stronger effect = lower value 0.989 | S. cerevisiae deletion strains, strain wtn01, stronger effect = lower value 0.988 | S. cerevisiae strains, strain wild type, stronger effect = lower value 1.01

Source: PubChem BioAssay AID1159580 (chemical genetic matrix, 2015)
